Molecules are shown by their SMILES. The panel holds about 83,000 compounds, 20% with a hit somewhere; the sample as a whole holds those more often.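 Single-dose data. Exposure time 48 hours. Values below 10 considered active.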 Values without a mark were called inactive. The source made the active and inactive calls.

The test system of the test is MDA-MB-468 breast. Nature of the test: NCI-60 one-dose screen, 48 h (100 = growth as untreated, 0 = no growth, -100 = all killed). The following applies: 10 µM unless noted.
For `COc1cc2cc(Oc3ccc(NC(=O)Nc4cccc(C(F)(F)F)c4)cc3)c(C)nc2cc1OCCN1CCOCC1`, the growth is -3.82% (active).
To `CCOC(=O)c1c(C)oc2ncnc(Nc3ccc(NC(=O)Nc4cccc(Cl)c4)cc3)c12` belongs 49.7%; to `CN1CCN(c2ccc(C(=O)Nc3cccc(C#Cc4cccc5[nH]nc(N)c45)c3)cc2C(F)(F)F)CC1`, -26.6% (active).
As for `C[C@@H]1OCC2(CCN(c3cnc(C(=O)Nc4cc(F)cc5cccnc45)cn3)CC2)[C@@H]1N`, the figure is 1.07% (active).
As for `CCN(C)c1ccccc1`, the growth was 113%.
As for `Nc1nccc(Nc2ccccc2)n1`, the figure is 116%; as for `C[C@]12C=CC(=O)C=C1[C@@H](F)C[C@@H]1[C@@H]2[C@@H](O)C[C@@]2(C)[C@H]1CC[C@]2(O)C(=O)CO`, 123%; as for `COc1ccc(Cn2cc(Cn3cc(C=C4C(=O)NC(=O)NC4=O)c4ccccc43)nn2)cc1`, 18.5%.
For the compound `O=C1NC(=O)/C(=C/c2c(-c3ccccc3)nc3sc(COc4ccccc4)nn23)S1`, the growth is 98.9%.
In the case of `COc1cc(OC)c(/C=C/S(=O)(=O)Cc2cnc(OC)c(N)c2)c(OC)c1`, the growth is 23.6%.
Take `COc1ccc(C2CC(=O)c3c(O)cc(OC4OC(COC5OC(C)C(O)C(O)C5O)C(O)C(O)C4O)cc3O2)cc1O` (stereo unspecified): the growth is 96.9%.
As for `CC/C(=C(\c1ccc(Cl)cc1)c1ccc(OCCN2CCCCC2)cc1)c1ccc(O)cc1`, the figure is 22.4%; as for `COc1ccc(/C=c2\sc3n(c2=O)NC2C(N=3)N(C)C(=O)N2C)cc1` (stereo unspecified), 99%.
For `C#CC[C@H](N)C(=O)O`, the growth is 101% [20 µM].
Take `Nc1ccc(NC(=O)c2ccccc2)c2c1C(=O)c1ccccc1C2=O`: the growth is 107%.
To `Clc1ccc2c(c1)N(C1CCCN(Cc3ccccc3)C1)c1ccccc1S2` (stereo unspecified) belongs 29.5%.
`Oc1ccccc1/C=N/Nc1ccc2ccccc2n1`: the growth was 15.1%.
With `CCN1C(=S)N(c2ccccc2)C2NC(=O)N(/N=C/C=C/c3ccccc3OC)C21` (stereo unspecified), the growth was 79%.
Consider `COc1ccc(C2CC(c3cc(OC)c(OC)c(OC)c3)=NN2)cc1` (stereo unspecified), for which the growth was 66.6%.
Take `O=C1[C@@H]2Cc3c([nH]c4ccccc34)[C@@H](c3ccc(Cl)cc3)N2C(=O)CN1C1CCN(Cc2ccccc2)CC1`: the growth is 49.5%.
For the compound `Cc1ccc(NC(=O)Nc2ccc(Nc3ncnc4sc5c(c34)CCOC5)cc2)cc1Cl`, the growth is 102%.
For the compound `COC(=O)c1ccc2c(c1)NC(=O)[C@@H]1CCCN21`, the growth is 109%.
On to `COC12CC(=O)C(C(C)=O)=C(O)C1(C)c1c(O)c(C)c(O)c(C(C)=O)c1O2` (stereo unspecified), for which the growth is 68.9%.
To `O=C(N/N=C/c1ccncc1)c1ccccc1Nc1cccc(C(F)(F)F)c1` belongs 48.7%.
As for `COc1cccc(-c2nn(-c3ccccc3)cc2-c2ccnc(NCCCNC(=O)c3ccc(F)cc3)c2)c1`, the growth was 13.7%.
As for `COc1ccc(-c2c(C)nn3c(NCCN4CCOCC4)cc(C)nc23)cc1OC`, the growth was 96.3%.
For `Cc1ccc(S(=O)(=O)OCCCOS(=O)(=O)c2ccc(C)cc2)cc1`, the growth is 100%.
As for `N#Cc1ccc(-n2nnc3ccccc32)cc1C#N`, the growth was 99.5%.
To `COc1ccc(NC(=O)Nc2ccccc2CNc2nc(Nc3ccc(OCCN4CCCC4)cc3)ncc2Cl)cc1` belongs -43.5% (active); to `[Cl][Ru].c1ccc(-c2cccc(-c3ccccn3)n2)nc1.c1ccc(-c2ccnc3c2ccc2c(-c4ccccc4)ccnc23)cc1`, -21.4% (active); to `O=C(N/N=C\c1cc(Cl)ccc1O)N/N=C/c1cc(Cl)ccc1O`, 61.5%.
As to `Cc1cc2c(-c3nc4ccccc4n3C)c(O)c(O)cc2c(O)c1-c1c(C)cc2c(-c3nc4ccccc4n3C)c(O)c(O)cc2c1O`, the growth is 35.7%.
For `CC1(C)CC[C@]2(C(N)=O)CC[C@]3(C)C(=CC[C@@H]4[C@@]5(C)C/C(=C/c6ccncc6)C(=O)C(C)(C)[C@@H]5CC[C@]43C)[C@@H]2C1`, the growth was -25.2% [100 µM] (active).
On to `O=C1NC(=Nc2ccc(S(=O)(=O)Nc3nccs3)cc2)S/C1=C\c1coc2ccccc2c1=O`, for which the growth was 99.9%.
As for `c1cncc(CNc2ccccc2-c2nnc(Nc3ccc4c(c3)OCCO4)o2)c1`, the figure is -0.422% (active); as for `CN(C)CCn1cc(-c2ccc3c(Nc4ccc(CC(=O)Nc5cccc(F)c5)cc4)ncnc3c2)cn1`, -82.9% [30 µM] (active).

The values are drawn from PubChem BioAssay (NCI).
